PMC4336329 (PLoS ONE, 2015)
Among all 310,000 compounds or so, about 14,000 (4.5%) showed an effect of 50% or more. Effects have a minus sign here. This excerpt belongs to a sample that is enriched for strong results.

What follows are molecules tested against human ether-à-go-go-related gene (hERG) potassium channel (human, UniProt Q12809) (assay: primary screen, population patch clamp on CHO cells stably expressing hERG; higher = less effect of the substance).
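Note: peak tail current of the secondary pulse compared with the same well before compound.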

Chain of human ether-à-go-go-related gene (hERG) potassium channel (Q12809 whole entry, looked up): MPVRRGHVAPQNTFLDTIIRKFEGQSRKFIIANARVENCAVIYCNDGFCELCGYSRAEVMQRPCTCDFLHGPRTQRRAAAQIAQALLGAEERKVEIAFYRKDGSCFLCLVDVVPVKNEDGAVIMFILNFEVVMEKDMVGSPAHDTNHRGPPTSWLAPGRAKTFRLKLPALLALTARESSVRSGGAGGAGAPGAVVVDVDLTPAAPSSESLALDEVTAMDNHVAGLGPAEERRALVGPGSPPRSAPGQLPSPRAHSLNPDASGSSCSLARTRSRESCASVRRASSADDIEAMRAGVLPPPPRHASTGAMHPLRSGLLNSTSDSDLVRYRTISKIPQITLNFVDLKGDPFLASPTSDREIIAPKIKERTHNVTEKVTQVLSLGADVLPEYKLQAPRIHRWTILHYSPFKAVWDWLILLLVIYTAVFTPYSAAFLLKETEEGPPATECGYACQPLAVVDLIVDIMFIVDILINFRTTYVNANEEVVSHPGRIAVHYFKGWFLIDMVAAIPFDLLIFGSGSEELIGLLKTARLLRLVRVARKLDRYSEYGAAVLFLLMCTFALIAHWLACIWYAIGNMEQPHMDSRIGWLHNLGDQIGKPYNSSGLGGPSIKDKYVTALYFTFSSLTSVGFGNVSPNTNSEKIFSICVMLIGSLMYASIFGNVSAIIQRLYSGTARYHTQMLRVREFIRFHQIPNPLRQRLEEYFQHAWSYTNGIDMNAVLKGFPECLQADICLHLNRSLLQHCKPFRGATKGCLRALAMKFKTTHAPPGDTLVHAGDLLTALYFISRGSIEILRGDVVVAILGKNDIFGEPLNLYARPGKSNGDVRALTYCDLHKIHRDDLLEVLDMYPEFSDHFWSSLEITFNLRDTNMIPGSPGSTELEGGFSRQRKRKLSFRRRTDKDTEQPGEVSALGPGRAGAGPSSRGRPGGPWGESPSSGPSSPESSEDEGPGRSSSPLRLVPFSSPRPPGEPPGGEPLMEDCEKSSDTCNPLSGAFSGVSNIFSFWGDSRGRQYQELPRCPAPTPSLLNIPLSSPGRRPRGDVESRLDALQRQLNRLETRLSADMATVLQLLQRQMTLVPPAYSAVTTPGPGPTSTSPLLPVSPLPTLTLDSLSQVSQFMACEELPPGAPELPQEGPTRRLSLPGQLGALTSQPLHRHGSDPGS

Row | SMILES | hERG current change (%, negative = inhibition) at 10uM [%]
1 | OCCNc1nc2ccccc2[nH]1 | 12.8
2 | COc1cccc(NC(=O)CN(C)CC(=O)NC(C)c2ccccc2)c1 (stereo not drawn) | -8.48
3 | CCCS(=O)(=O)N1CCC(C(=O)NCCN2CCC(Cc3ccccc3)CC2)CC1 | -57.6
4 | C=C(C)COc1ccc2c(C)c(CCC(=O)NC3CC3)c(=O)oc2c1 | -2.92
5 | O=C(c1ccc(NC2=NC3CS(=O)(=O)CC3S2)cc1)N1CCN(c2ccc([N+](=O)[O-])cc2)CC1 (stereo not drawn) | -4.75
6 | O=C1NC(=NCc2ccccc2)S/C1=C\c1ccccc1 | 23.8
7 | CC(C)[C@H](NC(=O)c1ccco1)C(=O)NC12CC3CC(CC(C3)C1)C2 | -5.81
8 | Cn1c(SCC(=O)NCc2ccc3c(c2)OCO3)nnc1-c1cccs1 | -17.1
9 | COc1ccccc1C(=O)NCCC(=O)N(C)CC(=O)Nc1ccc(Cl)cc1 | -31.9
10 | CCC(=O)Nc1cccc(C(=O)/C=C/c2ccccc2)c1 | -37
11 | CCOC(=O)C1CCN(C(=O)c2cn(C)c(=O)c3cc(OC)c(OC)cc23)CC1 | -11.3
12 | Cc1ccc(C2(c3ccccc3)NC(=O)N(CC(=O)NC3(C#N)CCCC3)C2=O)cc1C (stereo not drawn) | -63.4
13 | CCc1n[nH]c(=S)n1/N=C/c1c(C)nn(-c2ccccc2)c1Cl | 21.4
14 | COc1ccc(N(CC(=O)NC2CCCCC2)C(=O)CCCC(=O)Nc2ccccn2)cc1 | -65.9
15 | Nc1nc(CSc2ncccn2)nc(Nc2ccccc2)n1 | 1.55
16 | Cc1cccc(C(=O)NCCN(C)C)c1.Cl | 8.43
17 | O=C(NCCc1ccccc1Cl)C1CCN(S(=O)(=O)c2cccs2)CC1 | -34.8
18 | Cc1ccc(C(=O)Nn2cnnc2)cc1Cl | 16.3
19 | CCOP(=S)(OCC)Oc1cc(C)oc(=O)c1Cl | 19.6

Row | SMILES | hERG current change (%, negative = inhibition) at 10uM [%]
20 | CCOc1cc(C(=O)N/N=C/c2ccoc2)cc(OCC)c1OCC | 5.67
21 | COc1ccccc1N1CCN(C(=O)CNC(=O)c2cn(-c3ccccc3OC)c(=O)c3ccccc23)CC1 | -15.6
22 | CSc1nc(-c2ccccc2)nc(N2CCCC2)c1C(C)=O | -10.8
23 | N#CCCN1CCN(S(=O)(=O)c2ccc(S(=O)(=O)NC3CCCC3)cc2)CC1 | -9.4
24 | COc1cc(OC)c(S(=O)(=O)NC(C)C)cc1S(=O)(=O)NC(C)C | 2.64
25 | COc1ccc(N/C=C(\C#N)S(=O)(=O)c2ccc(Cl)cc2)c(OC)c1 | -8.9
26 | CC1CCCC(NC(=O)CCC(=O)NCc2ccccc2)C1C (stereo not drawn) | 11.5
27 | Nc1c(C=C2C=CC(=O)C=C2)c(=O)nc2sc(CC(=O)N3CCCCC3)nn12 | 15.6
28 | Cn1c(=O)n(C)c2cc([N+](=O)[O-])c(N3CCN(CCO)CC3)cc21 | 24.9
29 | CCC(=O)N(CCCN(C)C)c1nc(-c2cc(OC)ccc2OC)cs1.Cl | -37.3
30 | COc1cccc(CC2(CO)CCCN(C(=O)c3cc[n+]([O-])cc3)C2)c1 (stereo not drawn) | 10.4
31 | COc1cccc(C(=O)C2CCCN(C(=O)c3ccccc3Cl)C2)c1 (stereo not drawn) | 5.15
32 | CCOc1cccc(CN2CCCC(C(=O)c3cc(Cl)ccc3OC)C2)c1O (stereo not drawn) | -64.3
33 | CCC(C)(C)C1CCC(=NNC(=S)Nc2ccccc2)CC1 (stereo not drawn) | 11.4
34 | Cc1c2cnn(CC(=O)N3CCC4(CC3)OCCO4)c(=O)c2c(C)n1Cc1cccc(Cl)c1 | 1.18
35 | CC1(C)CC(NC(=O)c2cc(Cl)ccc2Cl)CC(C)(C)N1 | -1.21
36 | Cc1cccc2cc(C#N)c(N3CCN(C)CC3)nc12 | -46
37 | O=C1CCN(Cc2ccc(Br)cc2)CCN1CCO | -1.08
38 | COc1ccc(-c2csc3ncnc(NCCCO)c23)cc1 | -13.3

Row | SMILES | hERG current change (%, negative = inhibition) at 10uM [%]
39 | O=C(Cc1cccc(F)c1F)NC1CCCN(Cc2ccc(Cl)cc2)C1 (stereo not drawn) | -21.7
40 | CC1CCCC(NC(=S)NC(=O)c2cncc(Br)c2)C1C (stereo not drawn) | 21.7
41 | COc1cccc(-c2ccc(NC(=O)C3CCCN(Cc4cnc(C)s4)C3)cc2)c1 (stereo not drawn) | 2.11
42 | COCCCn1c(SCC(=O)Nc2ccc(C)cc2)nc2ccccc2c1=O | -2.1
43 | CCc1ccc(-c2cc(C(F)(F)F)n3nc(C(=O)Nc4cnn(Cc5ccccc5C)c4)cc3n2)s1 | 5.41
44 | C=CCn1c(SCC(=O)NCC2CCCO2)nc2scc(-c3ccccc3)c2c1=O (stereo not drawn) | -15.1
45 | COc1cccc(C(=O)Nc2ccc(NC(=O)Cc3ccccc3)cc2)c1 | -24.1
46 | CC(C)n1cc(C(=O)N2CCCC(N3CCN(c4ccc(F)cc4)CC3)C2)cn1 (stereo not drawn) | -34.9
47 | COCCNC(=S)N/N=C1\CC(C)CC(C)(C)C1 (stereo not drawn) | 6.32
48 | COc1ccccc1N1CCc2c(C)nc3c(OC)cccc3c21 | -61
49 | CCOC(=O)CSc1ccc2nnc(-c3cccs3)n2n1 | -51.2
50 | Cc1cc(-c2ccc(N3CCOCC3)cc2)nc2ccccc12.Cl | 3.53
51 | O=C(Cn1nc(-c2ccc(Cl)cc2)ccc1=O)NCCCN1CCN(Cc2ccccc2)CC1 | -64.2
52 | Cc1ccc(C(=O)c2c3ccc(C(F)(F)F)cc3[n+]([O-])n2CCC[NH3+])cc1.O=C([O-])C(F)(F)F | -75
53 | CCOc1ccccc1OCCCOc1ccc(C)cc1Br | 7.97
54 | CCn1cc(C(=O)NCc2cccs2)c(=O)c2cc(S(=O)(=O)N3CCOCC3)ccc21 | -20.3
55 | COc1ccccc1NC(=O)c1ccccc1NC(=O)c1cc(Cl)ccc1NC(=O)c1ccco1 | 2.97
56 | CC(C)(C)c1nc(S(=O)(=O)c2ccc(Cl)cc2)c(N2CCOCC2)o1 | -14.2
57 | CCS(=O)(=O)n1nc(-c2ccccc2)nc1NCc1ccco1 | -29.9
